# High-throughput results deposited in PubChem BioAssay by Broad Institute.
# Most compounds without a hit are left out; they make up all but 6.7% or so of the library.
# C diff HTS: inhibitors of Clostridium difficile growth | Clostridium difficile clinical isolate growth, OD600, 24 h; hits give low values | hit rate 0.25% among 86,000 | growth activity, negative = inhibition, % at 16 µg/mL (by protocol);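 active = mean growth activity at or below -80% and every replicate also at or below -80%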
# Pf Dd2 growth: blocks growth of Plasmodium falciparum Dd2 parasites | P. falciparum Dd2 growth, SYBR Green, 72 h; hits give low values | activity change, % at 10 µM | hit rate 2.3% among 94,000 | AID 1159554; in the data active = activity change below about -80%
# Tcruzi prolif: T. cruzi proliferation inhibition. AID 624255. inhibition, % at 8.34 µM. T. cruzi beta-gal in NIH3T3, GalScreen luminescence, 90 h. hit rate 5.9% among 77,000;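 active = mean inhibition above about 93%, with at least 55% of replicates each passing it, limit read from the data, passing the limit was not always enough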
# Hits are given with their value; 0 = inactive; - = no result given.
SMILES,C diff HTS,Pf Dd2 growth,Tcruzi prolif
C[C@@H]1CN([C@H](C)CO)C(=O)c2cc(NC(=O)Nc3ccc(F)cc3)ccc2O[C@@H](C)CCCCO[C@@H]1CN(C)C(=O)C1CCCCC1,0,-92,0
O=C(NCC[C@H]1CC[C@@H](NS(=O)(=O)c2ccccc2F)[C@@H](CO)O1)c1ccc(F)cc1,-,0,0
COc1ccc(S(=O)(=O)Nc2ccc3c(c2)CC(=O)N([C@H](C)CO)C[C@H](C)[C@H](CN(C)S(=O)(=O)c2ccccc2)O3)cc1,0,0,0
CC(C)CC#Cc1ccc([C@@H]2[C@@H](CO)N3CCCCN(S(=O)(=O)Cc4ccccc4)C[C@@H]23)cc1,0,-82.8,0
Cc1ccc(S(=O)(=O)Nc2ccc3c(c2)C(=O)N([C@@H](C)CO)C[C@H](C)[C@@H](CN(C)C(=O)C2CCCCC2)OCCCC[C@@H](C)O3)cc1,0,0,0
C[C@H](CO)N1C[C@H](C)[C@@H](CN(C)C)Oc2cc(-c3cccc(C#N)c3)ccc2S1(=O)=O,-,0,0
C[C@@H]1CN([C@@H](C)CO)C(=O)c2cc(NC(=O)Nc3ccc(C(F)(F)F)cc3)ccc2O[C@@H](C)CCCCO[C@@H]1CN(C)C(=O)Nc1ccc2c(c1)OCO2,0,0,-
COc1ccccc1S(=O)(=O)N[C@H]1CC[C@H](CC(=O)NCc2cccc(F)c2)O[C@@H]1CO,-,0,0
C[C@@H]1CCCCO[C@H](CN(C)C(=O)Cc2ccccc2)[C@@H](C)CN([C@@H](C)CO)C(=O)c2cc(NC(=O)CCC(F)(F)F)ccc2O1,0,0,0
C[C@H]1CN([C@@H](C)CO)C(=O)c2cc(NC(=O)Cc3cn(C)c4ccccc34)ccc2O[C@H]1CN(C)CC1CC1,0,0,0
O=C(c1ccc(F)cc1)N1CC(=O)N2[C@H](CO)[C@H](c3ccc(-c4cccnc4)cc3)[C@H]2C1,0,-87,-
O=C(Nc1ccc2c(c1)[C@@H]1C[C@@H](CC(=O)N3CCc4ccccc4C3)O[C@@H](CO)[C@@H]1O2)Nc1ccccc1F,0,0,-
COc1ccc2c3c([nH]c2c1)[C@H](CO)N(S(C)(=O)=O)CC31CCN(C(=O)Nc2ccccc2)CC1,0,-82.8,-
COc1ccc(-c2ccccc2[C@H]2[C@@H](C#N)N(C(=O)NC(C)C)[C@H]2CO)cc1,0,-87.2,-
O=C1CN(S(=O)(=O)Cc2ccccc2)C[C@@H]2[C@@H](c3ccc(C#CCC4CCCC4)cc3)[C@H](CO)N12,0,0,-
COc1ccc(NC(=O)N2CCCCN3[C@H](CO)[C@@H](c4ccc(C5=CCCC5)cc4)[C@H]3C2)cc1,0,0,0
COc1ccccc1CN1CC2(C1)[C@H](c1ccccc1)[C@@H](CO)N2Cc1ccccc1,0,-90,-
C[C@@H]1CN([C@H](C)CO)C(=O)c2cc(NS(=O)(=O)c3ccc(Cl)cc3)ccc2O[C@@H](C)CCCCO[C@H]1CN(C)S(=O)(=O)c1ccccc1,0,0,-
C[C@@H]1CN([C@H](C)CO)C(=O)c2cc(NC(=O)CCCCCC(=O)Nc3ccccc3N)ccc2O[C@@H](C)CCCCO[C@@H]1CN(C)S(=O)(=O)c1ccc(Cl)cc1,-,0,0
C[C@@H]1CN([C@H](C)CO)C(=O)c2cc(/C=C/c3ccccc3)cnc2O[C@@H]1CN(C)Cc1ccccc1,0,0,0
COc1ccc(-c2ccc([C@@H]3[C@@H](C#N)N(C(=O)C4CC4)[C@H]3CO)cc2)cc1,0,0,0
COc1cccc(-c2ccc3c(c2)[C@H]2[C@H](CCN2S(=O)(=O)c2cn(C)cn2)[C@H](CO)N3)c1,0,0,0
Cc1ccc(-c2ccc3c(c2)O[C@@H](CN(C)C(=O)NC(C)C)[C@H](C)CN([C@@H](C)CO)S3(=O)=O)cc1,0,0,0
O=C(NC1CCCC1)[C@H]1[C@H](CO)[C@H]2Cn3c(ccc(-c4ccccc4)c3=O)[C@@H]1N2CCc1ccccc1,0,-,0
COc1cccc(C#Cc2cnc3c(c2)C(=O)N([C@@H](C)CO)C[C@@H](C)[C@@H](CN(C)C(=O)C2CCCCC2)O3)c1,0,0,0
SMILES,C diff HTS,Pf Dd2 growth,Tcruzi prolif
COc1ccc(C#Cc2ccc3c(c2)[C@@H]2[C@@H](CCN2C(=O)C2CCCC2)[C@H](CO)N3)cc1,0,-84.2,-
COc1ccc(NC(=O)Nc2ccc3c(c2)CC(=O)N([C@@H](C)CO)C[C@@H](C)[C@@H](CN(C)CC2CC2)O3)cc1,0,-82.6,0
COc1ccc(S(=O)(=O)Nc2ccc3c(c2)C(=O)N([C@H](C)CO)C[C@H](C)[C@@H](CN(C)S(=O)(=O)c2ccc(OC)cc2)O3)cc1,0,-85.5,-
C[C@@H](NC(=O)C[C@@H]1C=C[C@@H](NS(=O)(=O)c2cccc(F)c2)[C@H](CO)O1)c1ccccc1,-,0,0
C[C@@H]1CN([C@H](C)CO)S(=O)(=O)c2ccc(C3=CCCC3)cc2O[C@@H]1CN(C)C(=O)Nc1ccc2c(c1)OCO2,0,0,0
C[C@@H]1CN([C@@H](C)CO)C(=O)c2cc(NC(=O)C3CCCCC3)ccc2O[C@H]1CN(C)Cc1ccncc1,0,0,0
O=C(Nc1ccccc1F)N1CC(=O)N2[C@H](CO)[C@@H](c3ccc(-c4ccccc4)cc3)[C@H]2C1,0,-83.8,-
C/C=C/c1ccc(C2[C@@H]3CN(C(=O)Nc4ccc(F)cc4)C[C@H]2N3)cc1 (stereo partly drawn),0,0,-
C[C@@H]1CN([C@H](C)CO)C(=O)c2cc(C#CC3CC3)cnc2O[C@H]1CN(C)C(=O)c1ccncc1,-,0,0
C[C@@H]1CCCCO[C@H](CN(C)Cc2ccccc2)[C@@H](C)CN([C@H](C)CO)C(=O)c2cc(NS(=O)(=O)c3ccccc3)ccc2O1,-,0,0
COc1ccc2c3c(n(C)c2c1)[C@@H](CO)N(C(=O)Nc1ccc(F)cc1)CC31CN(C(=O)c2ccc3c(c2)OCO3)C1,0,-87,-
C[C@@H]1CCCCO[C@H](CN(C)C(=O)C2CCCCC2)[C@@H](C)CN([C@@H](C)CO)C(=O)c2cc(NC(=O)Nc3ccc(F)cc3)ccc2O1,0,-90,0
C[C@H]1CN([C@@H](C)CO)S(=O)(=O)c2ccc(/C=C/c3ccccc3)cc2O[C@@H]1CN(C)Cc1ccccc1,0,0,0
Cc1cccc(S(=O)(=O)N(C)C[C@H]2OCc3cn(nn3)CCCC(=O)N([C@@H](C)CO)C[C@H]2C)c1,-,0,0
CN(C)C(=O)C[C@@H]1CC[C@H]2[C@@H](COc3ccc(NC(=O)C4CC4)cc3C(=O)N2C)O1,0,0,0
